# High-throughput results deposited in PubChem by NMMLSC.
# QS inhibitor: S. aureus quorum sensing inhibitors, primary screen, RNAIII-GFP reporter, flow cytometry; S. aureus RN6390 RNAIII-GFP reporter, AIP-induced, flow cytometry 3 h; inhibition, % at 2 µM; 24,000 compounds, 0.3% hits; AID 527, 2006;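 active = share of bacteria positive for the green fluorescent reporter and its mean brightness both inhibited by 50% or more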;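 also: 0% = AIP-stimulated control and 100% = unstimulated bacteria without AIP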
# Prostate diff: activators of LNCaP prostate cell differentiation, primary screen, flow cytometry side scatter; 24,000 compounds, 0.56% hits; side scatter shift, % at 10 µM; 4 d;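 active = side scatter shift above 30%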;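 also: androgen-responsive LNCaP prostate cancer cells in charcoal-stripped serum medium; percent of cells past a gate set so DMSO wells show 10% shift; higher shift means more granular cells and more differentiation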
# Proteasome disasm: inhibitors of ATP-driven 26S proteasome dissociation, primary screen, biochemical, bead-based flow cytometry, GFP-tagged proteasome; AID 751, 2007; inhibition of disassembly, % (concentration not given with the values); anti-FLAG beads, GFP-proteasome disassembly; 24,000 compounds, 0.2% hits;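 active = inhibition of disassembly above about 33%, limit read from the data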;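 also: plate controls were ATP control with full disassembly for no effect and ATP-gamma-S intact proteasomes for full effect; higher percent means more bead fluorescence retained so stronger block of disassembly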
# Starred values were filed as active, the others as inactive. The list is not random: actives were taken first. Their share in the collection is about 0.91%.
SMILES,QS inhibitor,Prostate diff,Proteasome disasm
O=c1c2ccccc2[se]n1-c1ccccc1,-15,3,-9
Cc1ccc2c(c1)[C@@H]1CN(C)CC[C@@H]1N2C(=O)Nc1cccc(C(F)(F)F)c1,0,55*,-2
Cc1ccc2c(c1)C1CN(C)CCC1N2C(=O)c1ccc(Br)o1 (stereo not given),0,5,5
CCOc1ccc(C2SCC(=O)Nc3c2c(=O)[nH]n3C2CCCCCC2)cc1 (stereo not given),-3,34*,-3
COc1ccc(C2SCC(=O)Nc3c2c(=O)[nH]n3C2CCCCCC2)cc1OC (stereo not given),0,2,-1
O=P(C(c1c[nH]c2ccccc12)N1CCOCC1)(N1CCOCC1)N1CCOCC1 (stereo not given),0,13,1
